Results from article PMC7862700, “An all-to-all approach to the identification of sequence-specific readers for epigenetic DNA modifications on cytosine”.

Key:
Experiment in all cases: DAPPL (digital affinity profiling via proximity ligation, sequencing); 10 mM Tris-HCl pH 7.5, 50 mM NaCl, 1 mM DTT, 4% glycerol, room temperature, 30 min; GST-TFs on glutathione beads, 16-mer random dsDNA library, 0.1% formaldehyde crosslink after washing; high values mean tight binding
Settings in all cases: protein: recombinant; tags: N-terminal GST; dsDNA, one strand shown
FLI1 = target: T1, FLI1 (Homo sapiens, UniProt Q01543 1-452)
T1 sequence: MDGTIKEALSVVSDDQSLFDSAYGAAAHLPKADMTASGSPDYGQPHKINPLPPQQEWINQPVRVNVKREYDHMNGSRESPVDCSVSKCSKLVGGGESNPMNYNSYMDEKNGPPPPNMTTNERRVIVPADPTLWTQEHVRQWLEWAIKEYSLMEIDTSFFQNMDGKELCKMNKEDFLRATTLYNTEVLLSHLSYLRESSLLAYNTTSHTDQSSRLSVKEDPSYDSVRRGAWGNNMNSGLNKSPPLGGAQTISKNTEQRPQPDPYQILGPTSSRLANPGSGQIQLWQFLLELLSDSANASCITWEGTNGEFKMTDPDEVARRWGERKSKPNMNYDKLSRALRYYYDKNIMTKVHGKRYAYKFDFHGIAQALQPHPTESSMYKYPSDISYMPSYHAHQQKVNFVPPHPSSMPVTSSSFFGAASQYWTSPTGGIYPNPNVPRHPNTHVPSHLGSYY
Outline: (§1)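 Binding signal is defined as a hexamer's read frequency for one factor over its frequency for the tag-only sample. To obtain reads, GST-fused human transcription factors were expressed in yeast, captured on glutathione beads, barcoded with DNA and pooled with that sample. Pools met 200 nmole of a 16-mer random double-stranded DNA library in Tris/NaCl/DTT/glycerol buffer for 30 min at room temperature before washing, 0.1% formaldehyde crosslinking, proximity ligation (BsaI/T4 ligase, 1 h, 37 °C), PCR and Illumina NextSeq500 sequencing.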

ELF1 = ELF1 (Homo sapiens, UniProt P32519 1-619)
Outline: as §1

SPI1 = SPI1 (Homo sapiens, UniProt P17947 1-270)
Outline: as §1

SPIB = SPIB (Homo sapiens, UniProt Q01892 1-262)
Outline: as §1

SPIC = target: T2, SPIC (Homo sapiens, UniProt Q8N5J4 1-248)
T2 sequence: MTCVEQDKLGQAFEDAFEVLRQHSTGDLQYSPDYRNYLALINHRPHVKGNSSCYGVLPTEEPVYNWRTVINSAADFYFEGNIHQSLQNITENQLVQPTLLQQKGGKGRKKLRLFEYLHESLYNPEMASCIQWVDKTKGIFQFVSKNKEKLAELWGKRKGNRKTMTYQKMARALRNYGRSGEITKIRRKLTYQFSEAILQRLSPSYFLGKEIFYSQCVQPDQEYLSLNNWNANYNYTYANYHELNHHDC
Outline: as §1

ELK4 = target: T3, ELK4 (Homo sapiens, UniProt P28324-2 1-405)
T3 sequence: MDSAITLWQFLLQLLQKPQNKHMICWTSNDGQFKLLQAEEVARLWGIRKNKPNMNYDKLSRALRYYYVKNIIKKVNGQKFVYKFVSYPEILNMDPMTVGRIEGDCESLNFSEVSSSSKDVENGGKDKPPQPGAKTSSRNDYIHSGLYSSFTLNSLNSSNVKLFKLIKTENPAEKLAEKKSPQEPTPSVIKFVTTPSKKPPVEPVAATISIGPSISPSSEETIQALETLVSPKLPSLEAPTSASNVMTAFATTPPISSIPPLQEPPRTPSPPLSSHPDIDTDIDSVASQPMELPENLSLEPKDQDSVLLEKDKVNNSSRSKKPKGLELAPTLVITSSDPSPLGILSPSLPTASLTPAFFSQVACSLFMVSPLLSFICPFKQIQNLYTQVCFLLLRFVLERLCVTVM
Outline: as §1

ETV2 = target: T4, ETV2 (Homo sapiens, UniProt O00321 1-342)
T4 sequence: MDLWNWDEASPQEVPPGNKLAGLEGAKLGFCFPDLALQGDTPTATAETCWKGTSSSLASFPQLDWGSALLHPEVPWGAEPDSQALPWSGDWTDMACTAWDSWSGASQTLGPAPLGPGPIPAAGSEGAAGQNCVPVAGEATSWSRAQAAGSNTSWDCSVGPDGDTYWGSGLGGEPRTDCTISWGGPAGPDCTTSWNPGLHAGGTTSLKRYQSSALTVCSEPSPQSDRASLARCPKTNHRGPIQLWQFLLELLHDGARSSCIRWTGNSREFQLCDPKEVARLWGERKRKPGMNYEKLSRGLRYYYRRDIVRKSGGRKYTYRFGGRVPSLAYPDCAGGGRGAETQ
Outline: as §1

ELF3 = target: T5, ELF3 (Homo sapiens, UniProt P78545 1-371)
T5 sequence: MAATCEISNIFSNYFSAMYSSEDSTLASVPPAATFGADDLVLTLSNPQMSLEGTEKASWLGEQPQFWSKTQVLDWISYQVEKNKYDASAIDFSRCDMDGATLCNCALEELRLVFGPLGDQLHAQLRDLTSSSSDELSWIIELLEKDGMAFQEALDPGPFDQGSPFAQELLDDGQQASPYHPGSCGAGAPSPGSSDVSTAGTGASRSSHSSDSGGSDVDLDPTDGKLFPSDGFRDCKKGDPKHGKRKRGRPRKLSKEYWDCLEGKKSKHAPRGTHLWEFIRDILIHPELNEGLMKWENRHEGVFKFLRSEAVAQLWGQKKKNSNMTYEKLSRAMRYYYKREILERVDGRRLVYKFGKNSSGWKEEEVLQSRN
Outline: as §1

ETV1 = ETV1 (Homo sapiens, UniProt P50549 1-477)
Outline: as §1

ELF4 = ELF4 (Homo sapiens, UniProt Q99607 1-663)
Outline: as §1

Sequence of ELF4 (Q99607 whole entry): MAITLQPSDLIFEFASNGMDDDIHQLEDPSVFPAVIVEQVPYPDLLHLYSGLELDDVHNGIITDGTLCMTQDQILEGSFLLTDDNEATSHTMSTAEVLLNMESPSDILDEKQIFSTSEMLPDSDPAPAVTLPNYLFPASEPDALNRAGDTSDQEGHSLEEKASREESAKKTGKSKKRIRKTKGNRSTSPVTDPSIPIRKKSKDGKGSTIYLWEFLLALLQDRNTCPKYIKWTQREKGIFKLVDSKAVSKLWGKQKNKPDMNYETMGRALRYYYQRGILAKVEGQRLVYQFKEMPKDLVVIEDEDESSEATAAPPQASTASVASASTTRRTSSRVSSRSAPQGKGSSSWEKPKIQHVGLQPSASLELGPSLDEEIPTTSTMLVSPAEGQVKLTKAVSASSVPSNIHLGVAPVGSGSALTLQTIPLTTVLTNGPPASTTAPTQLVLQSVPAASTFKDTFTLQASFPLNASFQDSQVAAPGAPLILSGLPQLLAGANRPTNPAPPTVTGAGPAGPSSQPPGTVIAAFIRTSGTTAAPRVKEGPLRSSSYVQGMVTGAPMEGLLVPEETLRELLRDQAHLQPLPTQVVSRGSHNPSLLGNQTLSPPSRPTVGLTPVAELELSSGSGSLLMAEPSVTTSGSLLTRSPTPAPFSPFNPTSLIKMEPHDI
Sequence of ELF1 (P32519 whole entry): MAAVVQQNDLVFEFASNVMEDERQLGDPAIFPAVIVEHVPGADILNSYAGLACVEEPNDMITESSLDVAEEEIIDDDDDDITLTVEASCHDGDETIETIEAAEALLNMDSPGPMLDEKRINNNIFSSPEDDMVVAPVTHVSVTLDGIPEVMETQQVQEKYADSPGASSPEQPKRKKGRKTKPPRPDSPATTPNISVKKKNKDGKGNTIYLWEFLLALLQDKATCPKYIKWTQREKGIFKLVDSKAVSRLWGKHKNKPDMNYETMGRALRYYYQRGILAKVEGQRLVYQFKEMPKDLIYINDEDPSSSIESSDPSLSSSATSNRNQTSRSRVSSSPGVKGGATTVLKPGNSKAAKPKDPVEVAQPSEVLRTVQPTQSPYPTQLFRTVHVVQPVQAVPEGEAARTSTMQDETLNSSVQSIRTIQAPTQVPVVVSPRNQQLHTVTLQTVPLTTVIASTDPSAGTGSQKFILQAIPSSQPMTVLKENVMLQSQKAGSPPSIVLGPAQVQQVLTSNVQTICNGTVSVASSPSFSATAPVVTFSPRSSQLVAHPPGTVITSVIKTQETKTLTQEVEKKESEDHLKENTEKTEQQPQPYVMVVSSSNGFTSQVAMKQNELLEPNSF
Sequence of ETV1 (P50549 whole entry): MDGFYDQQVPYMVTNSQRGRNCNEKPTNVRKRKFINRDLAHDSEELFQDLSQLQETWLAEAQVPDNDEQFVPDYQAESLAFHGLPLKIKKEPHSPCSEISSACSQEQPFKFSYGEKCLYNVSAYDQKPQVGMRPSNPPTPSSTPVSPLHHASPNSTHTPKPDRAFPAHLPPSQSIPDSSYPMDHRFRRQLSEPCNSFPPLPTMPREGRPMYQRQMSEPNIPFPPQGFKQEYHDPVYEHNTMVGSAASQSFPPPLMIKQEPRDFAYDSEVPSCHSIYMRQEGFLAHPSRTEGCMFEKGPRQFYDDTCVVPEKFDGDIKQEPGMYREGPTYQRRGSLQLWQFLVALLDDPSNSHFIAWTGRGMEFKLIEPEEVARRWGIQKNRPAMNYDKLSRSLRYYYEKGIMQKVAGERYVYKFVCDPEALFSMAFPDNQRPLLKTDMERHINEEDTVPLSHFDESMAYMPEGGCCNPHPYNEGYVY
Sequence of SPIB (Q01892 whole entry): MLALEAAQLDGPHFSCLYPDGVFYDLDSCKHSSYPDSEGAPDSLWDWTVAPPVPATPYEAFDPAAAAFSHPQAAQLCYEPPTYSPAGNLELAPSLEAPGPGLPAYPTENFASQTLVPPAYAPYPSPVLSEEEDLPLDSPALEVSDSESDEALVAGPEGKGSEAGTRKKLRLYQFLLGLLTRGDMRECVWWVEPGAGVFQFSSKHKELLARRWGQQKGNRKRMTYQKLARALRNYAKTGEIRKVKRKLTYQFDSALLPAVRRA

| Sequence | binding signal (FLI1) | binding signal (ELF1) | binding signal (SPI1) | binding signal (SPIB) | binding signal (SPIC) | binding signal (ELK4) | binding signal (ETV2) | binding signal (ELF3) | binding signal (ETV1) | binding signal (ELF4) |
| --- | --- | --- | --- | --- | --- | --- | --- | --- | --- | --- |
| ACTGTC | 1.02 fold enrichment (6-mer frequency, TF over GST control) | 1.01 fold enrichment (6-mer frequency, TF over GST control) | 1 fold enrichment (6-mer frequency, TF over GST control) | 1.05 fold enrichment (6-mer frequency, TF over GST control) | 1.09 fold enrichment (6-mer frequency, TF over GST control) | 1 fold enrichment (6-mer frequency, TF over GST control) | 1.1 fold enrichment (6-mer frequency, TF over GST control) | 1.01 fold enrichment (6-mer frequency, TF over GST control) | 1 fold enrichment (6-mer frequency, TF over GST control) |  |
| TGGCGT | 1.01 fold enrichment (6-mer frequency, TF over GST control) |  |  |  | 1.04 fold enrichment (6-mer frequency, TF over GST control) |  | 1.05 fold enrichment (6-mer frequency, TF over GST control) |  |  | 1.01 fold enrichment (6-mer frequency, TF over GST control) |
